Assays:
Assay in all cases: PBM binding z-score (relative to random genomic background probes); higher = stronger binding; sequences stand for … in GC…GCGATTGACAGCGTAGAATGAAGG
[1] = system: FXR:RXRa (NR concentration 270 nM, RXRa partner concentration 90 nM)
Method in brief: (§1)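 Ligand-free nuclear receptor dimers were bound for 1 h to custom Agilent 4×180K protein-binding microarrays. Detection used antibodies against each partner (one per run). Binding z-scores rest on regression-normalized fluorescence, with random background probes as the reference.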

[2] = system: LXRa:RXRa (NR concentration 270 nM, RXRa partner concentration 90 nM)
Method in brief: as §1

[3] = system: LXRa homodimer (NR concentration 270 nM)
Method in brief: as §1

[4] = system: LXRb:RXRa (NR concentration 270 nM, RXRa partner concentration 90 nM)
Method in brief: as §1

[5] = system: LXRb homodimer (NR concentration 270 nM)
Method in brief: as §1

[6] = system: PPARa:RXRa (NR concentration 270 nM, RXRa partner concentration 90 nM)
Method in brief: as §1

[7] = system: PPARg:RXRa (NR concentration 180 nM, RXRa partner concentration 90 nM)
Method in brief: as §1

[8] = system: PPARg:RXRa 270nM:90nM, anti-RXR (NR concentration 270 nM, RXRa partner concentration 90 nM)
Method in brief: as §1

[9] = system: PPARg:RXRa 30nM:10nM, anti-RXR (NR concentration 30 nM, RXRa partner concentration 10 nM)
Method in brief: as §1

[10] = system: PPARg:RXRa 90nM:30nM, anti-RXR (NR concentration 90 nM, RXRa partner concentration 30 nM)
Method in brief: as §1

[11] = system: PPARg:RXRa DBDmut IVT, anti-RXR (DBD mutation: RXRa K156A/R161A, NR concentration 270 nM, RXRa partner concentration 90 nM)
Method in brief: as §1

[12] = system: PPARg:RXRa IVT, anti-PPARg (NR concentration 270 nM, RXRa partner concentration 90 nM)
Method in brief: as §1

[13] = system: PPARg DBDmut:RXRa IVT, anti-PPARg (DBD mutation: PPARg1 K132A/R137A, NR concentration 270 nM, RXRa partner concentration 90 nM)
Method in brief: as §1

[14] = system: PPARg DBDmut IVT, anti-PPARg (DBD mutation: PPARg1 K132A/R137A, NR concentration 270 nM)
Method in brief: as §1

[15] = system: PPARg homodimer (NR concentration 180 nM)
Method in brief: as §1

[16] = system: PXR:RXRa (NR concentration 270 nM, RXRa partner concentration 90 nM)
Method in brief: as §1

[17] = system: PXR homodimer (NR concentration 270 nM)
Method in brief: as §1

[18] = system: RARa:RXR (NR concentration 270 nM, RXRa partner concentration 90 nM)
Method in brief: as §1

[19] = system: RARa homodimer (NR concentration 270 nM)
Method in brief: as §1

[20] = system: RARb:RXRa (NR concentration 270 nM, RXRa partner concentration 90 nM)
Method in brief: as §1

| Sequence | PBM binding z-score [1] | PBM binding z-score [2] | PBM binding z-score [3] | PBM binding z-score [4] | PBM binding z-score [5] | PBM binding z-score [6] | PBM binding z-score [7] | PBM binding z-score [8] | PBM binding z-score [9] | PBM binding z-score [10] | PBM binding z-score [11] | PBM binding z-score [12] | PBM binding z-score [13] | PBM binding z-score [14] | PBM binding z-score [15] | PBM binding z-score [16] | PBM binding z-score [17] | PBM binding z-score [18] | PBM binding z-score [19] | PBM binding z-score [20] |
| --- | --- | --- | --- | --- | --- | --- | --- | --- | --- | --- | --- | --- | --- | --- | --- | --- | --- | --- | --- | --- |
| TCGTATAGGTAATACAGGTGAAAGTCGGCATCTA | 0.718 | 1.21 | 0.63 | 0.967 | -0.231 | 1.75 | 0.665 | 1.96 | 2.76 | 2.39 | 2.32 | 2.24 | 0.787 | 1.03 | 0.975 | 0.742 | 0.293 | 0.746 | 1.16 | 0.691 |
| CCTACTGGGCCATTCAGAGGTCATGGATCATATG | 2.57 | 4.16 | 5.17 | 3.61 | -0.202 | 4.54 | 2.64 | 3.6 | 1.23 | 3.29 | 4.14 | 4.64 | 0.856 | 0.389 | 2.93 | 4.92 | 0.765 | 5.46 | 0.962 | 3.19 |
| CAAACTAGGTCACGAAAGGTGAAAGTCGAATGAC | 5.43 | 5.63 | 0.891 | 4.24 | 0.569 | 6.05 | 9.57 | 7.7 | 6.24 | 7.8 | 8.57 | 8.88 | 1.44 | 1.5 | 3.13 | 4.13 | 0.228 | 4.69 | 1.24 | 4.84 |
| TCTTGTAGCTCAATAGAGGTTAAGAAAGTGCGCT | 0.285 | 3.13 | 0.267 | 1.49 | -0.618 | 1.52 | -0.424 | 0.893 | 1.96 | 1.41 | 0.915 | 0.506 | 0.592 | 0.551 | -0.185 | 2.46 | -0.163 | 1.28 | -0.147 | 0.573 |
| CCGAGTTGGTTATGGGGCATTCAGGCAACGGTGA | 0.0617 | 0.0147 | -0.147 | 0.0515 | -0.451 | 0.287 | 0.0793 | 0.583 | -0.717 | 0.0357 | 0.136 | 0.993 | -0.435 | -0.836 | 0.998 | 0.00372 | 0.402 | 0.155 | 0.692 | 0.288 |
| TCATATAGGTAATACAGGTGAAAATCGGCATCTA | 1.35 | 1.37 | 0.422 | 1.27 | 0.421 | 2 | 1.78 | 2.58 | 4.1 | 3.43 | 3.9 | 3.09 | 1.52 | 1.47 | 1.22 | 0.9 | 0.486 | 1.46 | 1.89 | 0.59 |
| CGTCAAAGTTCAAGTAAGGTAACGTAAAGCACGC | 6.99 | 6.43 | 4.16 | 4.1 | 1.85 | 5.15 | 5.02 | 5.63 | 2.56 | 4.25 | 0.544 | 2.41 | 0.93 | 0.765 | 3.47 | 5.21 | 3.9 | 4.3 | 1.99 | 5.29 |
| ACAGACAGGTGAGTGAAGGTAACACAGCTGGACG | 0.433 | 0.227 | -0.295 | -0.073 | -0.319 | 0.307 | 1.16 | 0.43 | 0.00598 | 0.0299 | 0.662 | 0.632 | 0.226 | -0.221 | 0.391 | -0.00194 | 0.205 | 0.574 | 0.248 | 0.597 |
| TTACCAAGGTGAGCTAAGGTCGTTGATCCAACTC | 3.04 | 1.56 | -0.466 | 0.977 | -1.12 | 1.66 | 0.5 | 1.42 | 0.431 | 0.771 | 1.04 | 1.93 | -0.698 | -0.173 | 0.0568 | 4.6 | 0.308 | 2.41 | -1.25 | 1.91 |
| CCGAGTAGGTTATGGGGCATTCATGCAACGGTGA | 0.225 | 0.548 | -0.0106 | 0.797 | -0.214 | 2.26 | 3.65 | 4.6 | 3.02 | 4.44 | 3.37 | 3.49 | -0.836 | 0.00847 | 0.908 | 0.114 | -0.204 | 0.175 | 0.24 | 0.981 |
| CAAACTAGGTCACAGCGGTCAAAGTCCGTGCGTA | 5.25 | 5.23 | 5.2 | 4.06 | 0.739 | 5.65 | 8.85 | 7.4 | 5.13 | 7.02 | 8.22 | 8.97 | 2.1 | 1.7 | 2.78 | 3.32 | 1.36 | 3.58 | 1.2 | 4.58 |
| GGAACGAGGGCATGCGAGTTGATAGCATGGCGAT | 0.758 | 0.468 | -0.615 | -0.143 | -1.37 | 1.35 | 0.979 | 0.516 | -0.248 | 0.117 | 2.78 | 1.98 | -0.352 | -0.663 | -0.621 | 3.59 | 0.407 | 0.73 | -0.824 | 1.91 |
| CGTCAAAGTTCATCTAAGGTAACGTAAAGCACGC | 6.89 | 6.38 | 4.65 | 4.03 | 2.11 | 4.73 | 4.57 | 5.27 | 2.69 | 4.22 | 0.47 | 1.89 | 0.673 | 1.11 | 3.01 | 5.51 | 5.77 | 3.97 | 1.85 | 4.78 |
| CCTGCTAGGTCAATGGTTAGCTAAAGCAGCTCGC | 2.78 | 1.76 | -0.418 | 1.44 | -0.3 | 2.63 | 3.33 | 3.77 | 1.16 | 3.2 | 4.4 | 3.57 | -0.722 | -1.05 | 0.942 | 0.745 | -0.456 | 1.29 | -0.0432 | 3.74 |

— the supplement of paper PMC6555819
